In PubChem BioAssay (Tox21) one finds Potency and outcome data, which are given here for eight compounds.

Records with an inconclusive call do not appear. Activity calls are given as the source filed them. Unless noted, the call rests on the fitted dose curve; in most records, active means well fitted curve in the direction sought with a large enough effect in the repeat runs; inconclusive means weak or mixed curves; inactive means no such curve, though single readings can be large; an effect the other way counts as inactive or inconclusive.

A short description of test [1]: qHTS assay to identify small molecule antagonists of the estrogen receptor alpha (ER-alpha) signaling pathway using the BG1 cell line in the presence of 0.1 nM 17-beta-estradiol - cell viability counter screen (AID 1259241). Further: nearly all actives have a fitted effect of over 40% in size. Put shortly: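 VM7Luc4E2 cells (endogenous full-length ER-alpha, 4xERE-luciferase), cultured 5 days in charcoal-stripped serum, exposed to compounds with 0.1 nM 17beta-estradiol (final) for 22 hr at 37C. Viability read in same wells as live-cell protease fluorescence after 30 min.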
(In general: qHTS replaces the single test concentration by a dilution series.)

Test [2] can be described thus: qHTS assay to identify small molecule antagonists of the androgen receptor (AR) signaling pathway using the MDA cell line in the presence of 0.5 nM R1881 - cell viability counter screen (AID 1259242). Further: nearly all actives have a fitted effect of over 45% in size. Put shortly:
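Live-cell protease activity was measured by CellTiter-Fluor fluorescence after 30 min. Before that, MDA-kb2 MMTV-luciferase cells had 16 hr at 37C without CO2, exposed to test compounds and 0.5 nM R1881 final.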

Test [3] addresses Androgen receptor (Homo sapiens) (UniProt P10275). The experiment in a line: qHTS assay to identify small molecule antagonists of the androgen receptor (AR) signaling pathway using the MDA cell line in the presence of 0.5 nM R1881 (AID 1259243). Further: nearly all actives have a fitted effect of over 50% in size. Put shortly: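 Luminescent reporter readout (ONE-Glo, 30 min, room temperature) after 16 hr co-treatment of MDA-kb2 cells with test compounds and 0.5 nM R1881 final, at 37C without CO2. The MMTV-driven luciferase responds to both AR and GR.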

Test [4] is described as follows: qHTS assay to identify small molecule HDAC inhibitors (AID 1259364). Further: top concentration of the series differs between compounds; nearly all actives have a fitted effect of over 45% in size. Put shortly:
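Luminescence read after 30 min room-temperature HDAC-Glo incubation measures cellular class I/II HDAC activity. Compounds were applied for 2 hr at 37 C to HCT-116 wild-type cells seeded the day before.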

Test [5] in a line: qHTS assay to identify small molecule agonists of the sonic hedgehog signaling (Shh) pathway - cell viability counter screen (AID 1259366). Further: nearly all actives have a fitted effect of over 50% in size. Put shortly: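 NIH/3T3-derived Gli1-Luc reporter cells, 2,000 per well, received compound after 4 h and were treated about 23 h at 37C. Viability measured in the same wells by CellTiter-Fluor fluorescence after 1 h.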
The nature of test [6]: qHTS assay to identify small molecule antagonists of the sonic hedgehog signaling (Shh) pathway - cell viability counter screen (AID 1259367). Further: nearly all actives have a fitted effect of over 55% in size. Put shortly: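 CellTiter-Fluor signal in conditioned medium-stimulated 3T3 Gli1-Luc cells, 23 hr compound exposure, 37C.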
Test [7] in a line: qHTS assay to identify small molecule agonists of the sonic hedgehog signaling (Shh) pathway (AID 1259368; calls by dose curve;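 further: NIH/3T3-derived 3T3Gli1-Luc cells carrying a stable Gli1-driven firefly luciferase reporter; series mostly up to about 92 µM; nearly all actives have a fitted effect of over 15% in size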). Put shortly:
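Luminescence was read after 30 min at room temperature with luciferase reagent. Before that, 3T3Gli1-Luc cells (NIH/3T3 clone, stable Gli1-Luc reporter; 2,000/well) were exposed to compounds for 24 hr at 37C, 5% CO2, compounds being added 4 hr post-plating.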

Test [8] in a line: qHTS assay to identify small molecule antagonists of the sonic hedgehog signaling (Shh) pathway (AID 1259369; calls by dose curve; further: nearly all actives have a fitted effect of over 45% in size). Put shortly: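 Antagonist mode: compound added to 3T3 Gli1-Luc cells followed by conditioned-medium stimulation, 24 h at 37 C, 5% CO2. Inhibition taken as loss of Gli1-driven luciferase luminescence.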
For test [9], the target named is Estrogen receptor beta (Homo sapiens) (UniProt Q92731). Briefly: qHTS assay to identify small molecule antagonists of the estrogen receptor beta (ER-beta) signaling pathway (AID 1259378; active means well fitted inhibition curve with a large enough effect in the signal ratio in the repeat runs, not every such curve was filed as active; the % refers to the signal ratio). Put shortly: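 Antagonist mode: compounds added to beta-lactamase reporter HEK293T ER-beta-UAS cells stimulated with E2 (1nM final), 16 hr at 37C. LiveBLAzer B/G FRET substrate, 2 hours room temperature, fluorescence read-out.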

Test [10] is described as follows: qHTS assay to identify small molecule agonists of the androgen receptor (AR) signaling pathway in the presence of an antagonist - cell viability counter screen (AID 1259379).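 Further: MDA-kb2 human breast cancer cells carrying an MMTV luciferase reporter; series mostly up to about 92 µM; nearly all actives have a fitted effect of over 25% in size.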 Put shortly: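 Cytotoxicity counter-screen run in the same wells as the nilutamide-challenged (3.0 µM final) AR agonist assay in MDA-kb2 cells. Compounds tested at 15 concentrations for 16 h, 37 °C without CO2; CellTiter-Fluor fluorescence read.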

Test [11] in a line: qHTS assay to identify small molecule agonists of the estrogen receptor beta (ER-beta) signaling pathway - cell viability counter screen (AID 1259380). Further: nearly all actives have a fitted effect of over 30% in size. Put shortly:
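Cell viability counter screen: CellTiter-Glo luminescence (30 min, room temperature) measured in the same wells as the beta-lactamase readout, after 16 hr compound exposure at 37C of ER-beta-bla HEK293T cells in 2% charcoal-stripped FBS medium.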

The target in test [12] is Androgen receptor (Homo sapiens) (UniProt P10275). Briefly: qHTS assay to identify small molecule agonists of the androgen receptor (AR) signaling pathway in the presence of an antagonist (AID 1259381; calls by dose curve; further: nearly all actives have a fitted effect of over 15% in size). Put shortly:
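Agonist-mode confirmation run against 3.0 uM final nilutamide: compounds titrated at 15 concentrations onto MDA-kb2 MMTV-luciferase reporter cells. Luminescence measured with ONE-Glo following 16 hr incubation, 37C, 0% CO2.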

Test [13] in a line: qHTS assay to identify small molecule antagonists of the estrogen receptor beta (ER-beta) signaling pathway - cell viability counter screen (AID 1259382).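 Further: HEK293T cells carrying ER-beta-UAS-bla reporter stimulated with estradiol; series mostly up to about 92 µM; nearly all actives have a fitted effect of over 55% in size.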 Put shortly: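 Cytotoxicity was measured in the same wells by CellTiter-Glo luminescence after 30 min at room temperature. Cells were ER-beta-bla HEK293T in charcoal-stripped serum, given compound together with 1 nM E2 and incubated 16 h at 37C.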

Test [14] is described as follows: qHTS assay to identify small molecule agonists or antagonists of the thyroid stimulating hormone receptor (TSHR) signaling pathway - wild type cell line counter screen (AID 1259384; calls by dose curve). Put shortly: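 Counter screen in untransfected Hek293: compounds (15-point titration, triplicate) plus phosphodiesterase inhibitor Ro20-1724 added after 18 h plating; 30 min RT. Intracellular cAMP via competitive d2/cryptate immunoassay, 1 h incubation.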

Test [15] has as its target Thyrotropin receptor (Homo sapiens) (UniProt P16473). The experiment in a line: qHTS assay to identify small molecule antagonists of the thyroid stimulating hormone receptor (TSHR) signaling pathway (AID 1259385; calls by dose curve; further: nearly all actives have a fitted effect of over 20% in size). Put shortly:
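Antagonist mode: compound-treated TSHR-expressing HEK293 cells were stimulated with 1.5 ng/mL TSH (final) in presence of Ro20-1724 for 30 min at RT. HTRF cAMP detection after 1 h; each compound tested at 15 concentrations, triplicate.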

The target of test [16] is Estrogen receptor (Homo sapiens) (UniProt P03372). Briefly: qHTS assay to identify small molecule antagonists of the estrogen receptor alpha (ER-alpha) signaling pathway using the BG1 cell line in the presence of 0.1 nM 17-beta-estradiol (AID 1259244). Further: nearly all actives have a fitted effect of over 50% in size. Put shortly: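 Luciferase luminescence (ONE-Glo, 30 min at room temperature) was read after 22 hr at 37C exposure to compounds plus 17beta-estradiol at 0.1 nM final. Cells were VM7Luc4E2 with endogenous ER-alpha and an ERE-driven luciferase, pre-cultured 5 days in hormone-depleted medium.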

Test [17] can be described thus: qHTS assay to identify small molecule phospholipidosis (PLD) inducers (AID 1259344; active means well fitted curve in the direction sought with a large enough effect; an effect the other way counts as inactive or inconclusive). Put shortly: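 Accumulated phospholipid, stained red by LipidTOX during 24 h compound treatment of HepG2 cells at 37 C, is quantified from images as pit number and intensity, normalised per cell using Hoechst-stained nuclei.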
Test [18] can be described thus: qHTS assay to identify small molecule HDAC inhibitors - cell viability counter screen (AID 1259365). Further: series mostly up to about 92 µM; nearly all actives have a fitted effect of over 50% in size. Put shortly:
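Wild-type HCT-116 cells, 1,500/well, cultured overnight, then compound-treated 2 h at 37 C. Viability measured as ATP luminescence with CellTiter-Glo after 30 min at room temperature.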

The target of test [19] is Estrogen receptor (Homo sapiens) (UniProt P03372). Briefly: qHTS assay to identify small molecule agonists of the estrogen receptor alpha (ER-alpha) signaling pathway in the presence of an antagonist (AID 1259383; calls by dose curve; further: nearly all actives have a fitted effect of over 15% in size; further: potency means the concentration at half of the fitted maximal effect; on activation: top concentration of the series differs between compounds). Put shortly:
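Agonist-mode confirmation run in the presence of 10.0nM (final) ICI-182,780 antagonist. The reporter was ERE-driven luciferase in VM7Luc4E2 cells, grown in charcoal-stripped serum. Cells were exposed to 15-concentration compound series for 22hr, then ONE-Glo luminescence was read.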

For test [20], the target named is Estrogen receptor beta (Homo sapiens) (UniProt Q92731). The experiment in a line: qHTS assay to identify small molecule agonists of the estrogen receptor beta (ER-beta) signaling pathway (AID 1259377; active means well fitted activation curve with a large enough effect in the signal ratio in the repeat runs, not every such curve was filed as active; the % refers to the signal ratio). Put shortly: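 ER-beta-UAS-bla HEK293T cells in medium with 2% charcoal-stripped FBS were exposed to compounds for 16 h at 37C. Beta-lactamase reporter activity was read as fluorescence after 2 h with LiveBLAzer B/G FRET substrate at room temperature.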

Thyrotropin receptor (Homo sapiens), sequence (P16473 whole entry, looked up): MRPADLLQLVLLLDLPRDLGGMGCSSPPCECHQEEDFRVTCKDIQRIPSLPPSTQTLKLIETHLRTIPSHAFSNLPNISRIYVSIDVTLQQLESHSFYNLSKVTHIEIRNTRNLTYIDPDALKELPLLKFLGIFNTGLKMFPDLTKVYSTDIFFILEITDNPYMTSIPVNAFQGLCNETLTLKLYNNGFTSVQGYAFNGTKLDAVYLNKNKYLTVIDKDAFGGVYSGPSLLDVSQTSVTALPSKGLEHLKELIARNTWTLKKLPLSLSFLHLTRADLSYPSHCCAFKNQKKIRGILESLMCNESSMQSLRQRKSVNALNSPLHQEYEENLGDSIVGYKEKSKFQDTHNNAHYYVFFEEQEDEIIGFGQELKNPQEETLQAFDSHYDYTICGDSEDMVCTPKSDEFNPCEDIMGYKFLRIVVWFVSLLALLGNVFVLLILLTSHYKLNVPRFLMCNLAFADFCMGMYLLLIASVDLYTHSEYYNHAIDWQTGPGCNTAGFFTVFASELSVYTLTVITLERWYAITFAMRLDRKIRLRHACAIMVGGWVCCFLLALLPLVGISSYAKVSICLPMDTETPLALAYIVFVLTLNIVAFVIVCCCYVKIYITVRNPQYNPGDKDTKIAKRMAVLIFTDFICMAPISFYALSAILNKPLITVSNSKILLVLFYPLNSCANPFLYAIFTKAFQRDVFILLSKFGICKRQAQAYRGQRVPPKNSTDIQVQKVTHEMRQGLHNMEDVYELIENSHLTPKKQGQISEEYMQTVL
Estrogen receptor beta (Homo sapiens), sequence (Q92731 whole entry, looked up): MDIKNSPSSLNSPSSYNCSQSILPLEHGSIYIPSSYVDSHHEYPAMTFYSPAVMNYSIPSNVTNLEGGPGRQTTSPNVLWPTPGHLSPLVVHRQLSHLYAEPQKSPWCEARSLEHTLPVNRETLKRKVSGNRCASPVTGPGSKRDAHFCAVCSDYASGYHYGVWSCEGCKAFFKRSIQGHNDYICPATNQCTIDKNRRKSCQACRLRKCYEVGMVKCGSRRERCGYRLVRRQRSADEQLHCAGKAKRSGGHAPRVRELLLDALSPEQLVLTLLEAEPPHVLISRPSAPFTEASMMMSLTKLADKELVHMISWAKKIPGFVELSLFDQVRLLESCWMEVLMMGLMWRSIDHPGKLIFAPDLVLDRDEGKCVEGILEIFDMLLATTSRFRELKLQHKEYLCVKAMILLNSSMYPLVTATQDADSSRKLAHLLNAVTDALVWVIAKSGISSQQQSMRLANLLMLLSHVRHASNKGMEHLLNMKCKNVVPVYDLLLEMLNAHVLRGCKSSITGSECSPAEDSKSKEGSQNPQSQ
Estrogen receptor (Homo sapiens), sequence (P03372 whole entry, looked up): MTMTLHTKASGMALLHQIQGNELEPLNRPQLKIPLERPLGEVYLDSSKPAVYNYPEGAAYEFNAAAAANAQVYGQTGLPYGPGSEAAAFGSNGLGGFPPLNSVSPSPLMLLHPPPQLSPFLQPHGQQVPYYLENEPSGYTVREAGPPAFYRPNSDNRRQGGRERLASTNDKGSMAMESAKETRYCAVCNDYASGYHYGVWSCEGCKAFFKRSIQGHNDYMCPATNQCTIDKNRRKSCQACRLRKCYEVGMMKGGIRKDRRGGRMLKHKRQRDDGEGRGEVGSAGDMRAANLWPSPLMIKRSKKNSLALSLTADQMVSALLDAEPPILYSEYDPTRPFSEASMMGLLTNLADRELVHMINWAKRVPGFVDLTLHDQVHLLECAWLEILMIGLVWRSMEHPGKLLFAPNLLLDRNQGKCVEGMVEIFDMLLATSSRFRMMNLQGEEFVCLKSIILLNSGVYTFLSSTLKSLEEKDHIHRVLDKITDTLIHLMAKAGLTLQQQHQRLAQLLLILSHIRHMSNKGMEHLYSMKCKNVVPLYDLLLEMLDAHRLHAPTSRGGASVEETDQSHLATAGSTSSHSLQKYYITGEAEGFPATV
Androgen receptor (Homo sapiens), sequence (P10275 whole entry, looked up): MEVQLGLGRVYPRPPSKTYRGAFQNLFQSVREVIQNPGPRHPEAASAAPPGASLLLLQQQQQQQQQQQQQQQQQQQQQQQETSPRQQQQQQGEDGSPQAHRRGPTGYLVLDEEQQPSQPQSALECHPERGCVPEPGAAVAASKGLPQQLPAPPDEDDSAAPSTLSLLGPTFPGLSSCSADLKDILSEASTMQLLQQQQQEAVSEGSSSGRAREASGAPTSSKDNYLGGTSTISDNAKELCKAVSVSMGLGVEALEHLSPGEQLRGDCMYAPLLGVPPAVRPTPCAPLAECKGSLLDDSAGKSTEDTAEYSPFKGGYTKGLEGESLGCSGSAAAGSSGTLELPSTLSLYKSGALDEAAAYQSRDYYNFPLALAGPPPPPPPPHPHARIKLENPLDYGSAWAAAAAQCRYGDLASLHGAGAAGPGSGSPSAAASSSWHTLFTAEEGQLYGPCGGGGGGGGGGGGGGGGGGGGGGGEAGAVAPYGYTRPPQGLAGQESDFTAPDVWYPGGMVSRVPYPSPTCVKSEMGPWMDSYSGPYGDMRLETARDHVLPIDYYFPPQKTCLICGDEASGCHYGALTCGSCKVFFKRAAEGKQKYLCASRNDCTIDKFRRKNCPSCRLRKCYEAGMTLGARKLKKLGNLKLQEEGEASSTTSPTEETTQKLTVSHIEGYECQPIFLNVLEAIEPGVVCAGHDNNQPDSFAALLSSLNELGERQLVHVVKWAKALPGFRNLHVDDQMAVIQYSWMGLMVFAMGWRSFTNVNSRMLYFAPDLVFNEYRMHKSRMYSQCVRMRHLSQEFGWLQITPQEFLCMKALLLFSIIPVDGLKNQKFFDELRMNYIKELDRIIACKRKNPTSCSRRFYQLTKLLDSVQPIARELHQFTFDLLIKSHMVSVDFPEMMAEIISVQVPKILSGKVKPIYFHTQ

For the compound `CN(C)N`, the Potency result in test [1], in test [2], in test [3], in [4], in test [5] and in test [6] was “inactive” in each case. Further, the Potency entry in test [7], in test [8], in test [9], in [10], in test [11] and in test [12] was “inactive” throughout. Further, the Potency result in test [13] and in [15] was “inactive” in each case. Further, the outcome in [14] was inactive.
As to `CCC1(C2=NCCN2)Cc2ccccc2O1` (centres undefined), the Potency entry in test [1], in test [2], in [3], in test [16], in test [4] and in [18] was “inactive” in each case. For the same compound, the Potency result in test [5], in test [6], in test [7], in test [8], in test [10] and in [11] was “inactive” each time. For the same compound, the Potency entry in [12], in test [13] and in test [15] was “inactive” each time. For the same compound, the call in test [17] and in test [14] was inactive. For the same compound, the Potency in test [19] is 3.35 µM (active).
`Clc1ccc2ccccc2c1`: the Potency result in [1], in test [2], in [3], in test [16], in test [4] and in [18] was “inactive” throughout. Also, the Potency entry in test [5], in test [6], in test [7], in test [8], in [20] and in [9] was “inactive” throughout. Moreover, the Potency result in [10], in [11], in test [12], in test [13], in test [19] and in test [15] was “inactive” each time. Further, the compound was called inactive in test [14].
For the compound `C[N+](C)(C)CC1CO1` (centres undefined), the Potency entry in test [1], in test [2], in test [3], in test [16], in [4] and in test [18] was “inactive” in each case. Further, the Potency result in [5], in test [6], in [7], in test [8], in test [20] and in [9] was “inactive” throughout. Besides, the Potency entry in test [10], in test [11], in test [12], in test [13], in test [19] and in [15] was “inactive” each time. For the same compound, in test [14], the call was inactive.
For the compound `C[N+]1(CCC(C(N)=O)(c2ccccc2)c2ccccc2)CCCCC1`, the Potency result in test [1], in test [2], in [16], in test [4], in [18] and in test [5] was “inactive” in each case. Also, the Potency result in test [6], in [7], in test [8], in test [10], in test [11] and in [13] was “inactive” each time. In addition, the Potency result in test [19] and in [15] was “inactive” in each case. Also, the outcome in test [17] and in test [14] was inactive.
With `CN1C(=O)CN=C(c2ccccc2)c2cc([N+](=O)[O-])ccc21`, the Potency entry in test [1], in test [2], in [3], in test [16], in [4] and in test [18] was “inactive” in each case. The Potency result in test [5], in test [6], in [8], in test [10], in test [11] and in test [12] was “inactive” throughout. In addition, the Potency result in test [13], in test [19] and in test [15] was “inactive” each time. Further, the compound was called inactive in test [17] and in test [14].
As to `c1ccc2c(c1)sc1ccccc12`, the Potency entry in [1], in test [2], in test [16], in test [4], in [18] and in [5] was “inactive” throughout. The Potency entry in test [6], in test [8], in test [10], in test [11], in [13] and in [19] was “inactive” each time. In addition, in [15], the Potency entry is “inactive”. Besides, the compound was called inactive in [17] and in test [14].
As to `Cc1cccc(C)c1NC1=NCCCS1`, the Potency result in [1], in test [2], in test [16], in test [4], in test [18] and in test [5] was “inactive” each time. In addition, the Potency entry in [6], in test [8], in test [10], in test [11], in test [13] and in [19] was “inactive” each time. The Potency entry in test [15] was “inactive”. For the same compound, the call in test [17] and in test [14] was inactive.
